# Assay results from PubChem BioAssay (NCI).
# The panel holds about 83,000 compounds, 20% with a hit somewhere; the sample as a whole holds those more often.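 Interpretation: 100, growth as untreated; towards 0, rising growth inhibition; 0, no net growth; 0 to -100, cell death. Compounds scoring below 10 were considered active.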 A number with no mark means an inactive call. Calls of active or inactive are those of the source.
# System: T-47D breast
# Assay: NCI-60 one-dose screen, 48 h (100 = growth as untreated, 0 = no growth, -100 = all killed)
# Details: 10 µM unless noted
row,SMILES,growth
1,O=C(CCSc1nnc2n(Cc3ccccc3)c(=O)c3c4c(sc3n12)CCCC4)N1CCN(c2ccccc2)CC1,101%
2,Cc1nc2c(c(=O)[nH]1)C(c1ccccc1)c1ccc3ccccc3c1O2 (centres undefined),39.1%
3,CC(=O)OC(c1ccccc1)C1CCOC1=O (centres undefined),106%
4,COc1cccc(/C=C/C(=O)c2cc3c(N)c(C(=O)Nc4cccc5ccccc45)sc3nc2C)c1,32.3%
5,Cc1cc2c(cc1C)N(C(=O)CCl)CC(=O)N2,15.6%
6,CC1(C)OB(O)c2cc(-c3nc4ccc5[nH]ncc5c4c4c3CCCC4)ccc21,34.9%
7,CCN1C(=O)N(CC)C2C1NN=c1s/c(=C\c3ccc(C(F)(F)F)cc3)c(=O)n12 (centres undefined),64.7%
8,COCCn1cc(-c2csc(-c3c[nH]c4ccc(Br)cc34)n2)c2cccnc21,-1.1% (active)
9,O=C1/C=C/[C@@H](O)[C@@H]2C[C@@H](O)C[C@H]2/C=C/CCC[C@H](CCO)O1,-17.8% (active)
10,O=C(/C=C(O)/C=C/c1cccc2[nH]ccc12)/C=C/c1cccc2[nH]ccc12,65%
11,CCn1c(-c2cc3c([nH]c4ccccc43)c(-c3cccc(O)c3)n2)n[nH]c1=S,11.7%
12,CC1=C(C(=O)Nc2nc(-c3ccc(Cl)cc3)cs2)[C@H](c2ccc(O)cc2)NC(=O)N1,70.5%
13,CCCCCCCCCCCCCCCCCC1=NC(C)(C)CN1CC(C)O (centres undefined),72.6%
14,CCCCCCCC/C=C\CCCCCCCCOc1ccc(CC(=O)NCC[N+]2(C)CCOCC2)cc1,84.2%
15,CNC(=O)c1ccccc1Nc1nc(Nc2cc(OC)c(OC)c(OC)c2)ncc1Br,-25.2% (active)
16,O=C(Nc1ccc(Br)cc1)C1=NCCCCN1,71.3%
17,N#Cc1nc(-c2ccccc2)oc1S(=O)(=O)N1CCN(c2ccc(F)cc2)CC1,55.8%
18,C=Cc1cnc(Nc2ccc(OC)cc2)nc1NCCCNC(=O)C1CCC1,66.8%
19,CN1CCN(Cc2ccc(NC(=O)c3cncc(C#Cc4cnc(N)c5ncccc45)c3)cc2C(F)(F)F)CC1,35.9%
20,CN1CCN(Cc2ccc(NC(=O)c3cncc(C#Cc4cnc(N)c5ccc(F)cc45)c3)cc2C(F)(F)F)CC1,43.5%

row,SMILES,growth
1,O=C1Nc2ccccc2/C1=C\c1c[nH]c2ccc(Br)cc12,26.6%
2,NC(=O)c1c(NC(=O)c2cccs2)sc2c1CCC(=O)C2,8.16% (active)
3,O=c1nc(-c2ccccc2)c2cc(-c3ccc(C(F)(F)F)nc3)ccc2[nH]1,95.3%
4,O=C1C(Nc2ccccn2)=C(I)C(=O)c2ncccc21,-42.5% (active)
5,Cc1ccc(-c2csc(NC(=O)c3ccccc3CN3C(=O)c4ccccc4C3=O)n2)cc1,97.1%
6,COC(=O)CC[C@@H]1O[C@@H](c2ccc(F)cc2)[C@@H](O)[C@H]1O,104%
7,O=c1cc(-c2ccccc2)[nH]c2ncc(-c3ccc(F)cc3)n12,74.3%
8,Oc1c(CN2CCOCC2)cc(COCc2ccccc2)c2cccnc12,10.4%
9,CCS/C(Nc1ccccc1)=C(\C#N)C(=O)Nc1ccc(OC)cc1,25.4%
10,COc1cc(NC(=O)c2cncnc2Nc2ccc3c(ccn3Cc3ccccn3)c2)cc(OC)c1,45.3%
11,OCCNCCNC(Cc1ccc(Cl)cc1)c1ccccc1 (centres undefined),44.6%
12,N#Cc1cccc(C2C3=C(COC3=O)N(CCO)c3cc4c(cc32)OCO4)c1 (centres undefined),20.8%
13,CN(Cc1ccccc1)c1nc(Cl)c(C2CC(c3ccccc3)=NN2c2ccccc2)s1 (centres undefined),71.9%
14,C=C1C(=O)O[C@H]2[C@H]1CC/C(CNC(=O)c1c[nH]c3ccc(F)cc13)=C\CC[C@@]1(C)O[C@@H]21,-39.6% (active)
15,COc1cc(/C=N/Nc2ccc(Br)cc2)cc(OC)c1OC,30.8%
16,CCOC(=O)c1c(C)nc2c(c1N)/C(=C/c1ccc(OC)cc1)C(=O)N2Cc1ccccc1,40.7%
17,Cn1c(=O)c2[nH]c(SCC(=O)Nc3ccc(C(=O)/C=C/c4ccccc4Cl)cc3)nc2n(C)c1=O,92.4%
18,CCN(CC)CCCOc1ccc2ncnc(Nc3ccc(Oc4cccc(C(F)(F)F)c4)c(Cl)c3)c2c1,18.7%
19,Nc1nc(N)c2c(n1)NC(c1ccc(Cl)cc1)C1CCc3ccccc3C1=N2 (centres undefined),52.6%
